Test results: PubChem BioAssay
The source made the active and inactive calls.

Tests used:
Albumin (Bos taurus) = Albumin (Bos taurus) (UniProt P02769); experiment: bovine serum albumin binders on microarray, profiling panel, artefact control for SMM control protein annotation, biochemical, small-molecule microarray, Alexa647 label, 635/667 nm fluorescence (AID 1118); conditions: BSA-A647 binding, fluorescence 635 nm, higher = more signal;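 further: score merges 667 nm emission intensity and signal-to-noise per printed compound spot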
Sequence of Albumin (Bos taurus) (P02769 whole entry, looked up): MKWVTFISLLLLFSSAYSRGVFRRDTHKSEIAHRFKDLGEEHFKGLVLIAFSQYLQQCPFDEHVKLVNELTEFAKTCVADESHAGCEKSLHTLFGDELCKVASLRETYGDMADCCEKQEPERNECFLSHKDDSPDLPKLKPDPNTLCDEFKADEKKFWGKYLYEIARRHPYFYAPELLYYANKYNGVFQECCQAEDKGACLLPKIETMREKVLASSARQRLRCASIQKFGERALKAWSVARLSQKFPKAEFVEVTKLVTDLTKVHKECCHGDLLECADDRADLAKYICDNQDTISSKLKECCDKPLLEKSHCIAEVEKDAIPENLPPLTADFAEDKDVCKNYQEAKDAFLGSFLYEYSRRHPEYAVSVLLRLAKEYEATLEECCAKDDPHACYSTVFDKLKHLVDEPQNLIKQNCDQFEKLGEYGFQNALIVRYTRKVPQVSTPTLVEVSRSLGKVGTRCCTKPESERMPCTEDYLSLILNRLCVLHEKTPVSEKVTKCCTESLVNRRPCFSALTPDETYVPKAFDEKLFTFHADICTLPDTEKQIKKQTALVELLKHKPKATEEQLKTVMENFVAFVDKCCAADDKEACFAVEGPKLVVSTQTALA

[1] = small-molecule microarray binders of probe aXIP, primary screen, biochemical, NeuroSMM set, 635/667 nm fluorescence (AID 1119); conditions: higher = more signal, called active from +8 up or from −8 down;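 further: probe is the protein aXip251-270 applied at 1 µg/mL to compound-printed slides; binding of probe to printed compounds measured as 667 nm fluorescence plus signal to noise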
[2] = small-molecule binders of probe aNOTCH3, primary screen, biochemical, small-molecule microarray, 635/667 nm fluorescence (AID 1120); conditions: higher = more signal;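 further: probe is a biotin-tagged antibody raised against NOTCH3 rather than NOTCH3 protein; score merges spot fluorescence near 667 nm with spot signal to noise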
[3] = small-molecule binders of probe aNOTCH2, primary screen, biochemical, small-molecule microarray, 635/667 nm fluorescence (AID 1121); conditions: higher = more signal;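 further: score merges feature fluorescence read at 667 nm with its signal to noise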
[4] = biological target: Carbonic anhydrase 2 (Homo sapiens) (UniProt P00918); experiment: CAII small-molecule binders, profiling panel, biochemical, small-molecule microarray, Alexa647-labelled CAII (AID 1122); conditions: CAII-A647 binding fluorescence, higher = more signal
[5] = COS7 lysate on small-molecule microarray, probe aHis, 635 nm (AID 1123); conditions: COS7 cell lysate, fluorescence, higher = more signal;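 further: z-score combines 667nm fluorescence intensity with signal-to-noise per printed compound spot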
[6] = compound binding in COS7 lysate, probe aLAP1, primary screen, cell lysate, small-molecule microarray (AID 1124); conditions: probe aLAP1, fluorescence, higher = more signal;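 further: lysate comes from COS7 cells expressing LAP1 and is applied at 0.3 µg/mL; score merges spot fluorescence near 667 nm with signal-to-noise over triplicate slides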
Sam68 (KHDRBS1) = experiment: Sam68 small-molecule binders, primary screen, biochemical, small-molecule microarray, 635 nm fluorescence (AID 1125); conditions: small-molecule microarray binding, higher = more signal;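 further: score merges 667 nm channel intensity with signal to noise over triplicate slides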
[7] = system: Chordin-like protein 2 (CHRDL2); experiment: CHRDL2 small-molecule binders, primary screen, biochemical, small-molecule microarray, 635 nm fluorescence (AID 1126); conditions: small-molecule microarray binding, fluorescence 635 nm; higher = more signal;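 further: printed compound slides probed with Chrdl2 protein at 4 µg/mL for 1 h at 4 C; score merges 667 nm emission intensity with signal to noise over three replicate slides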
[8] = biological target: Concanavalin-A (Canavalia ensiformis) (UniProt P02866); experiment: ConA small-molecule binders, primary screen, artefact control for SMM control protein annotation, biochemical, small-molecule microarray, Alexa647 label, 635 nm (AID 1127); conditions: ConA-A647 binding fluorescence, higher = more signal;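 further: z combines 667 nm emission intensity with signal-to-noise across three replicate slides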
Sequence of Concanavalin-A (Canavalia ensiformis) (P02866 whole entry, looked up): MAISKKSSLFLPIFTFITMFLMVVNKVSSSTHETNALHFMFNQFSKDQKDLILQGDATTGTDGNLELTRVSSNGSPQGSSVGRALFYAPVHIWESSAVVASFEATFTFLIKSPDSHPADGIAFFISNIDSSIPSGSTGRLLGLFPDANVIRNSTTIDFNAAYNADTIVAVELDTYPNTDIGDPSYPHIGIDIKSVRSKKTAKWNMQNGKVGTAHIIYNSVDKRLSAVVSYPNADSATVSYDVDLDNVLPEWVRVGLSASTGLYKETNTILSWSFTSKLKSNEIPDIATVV

[9] = anti-His antibody binders, primary screen, artefact control for SMM control protein annotation, biochemical, small-molecule microarray, 635 nm fluorescence (AID 1128); conditions: anti-His Alexa647 antibody binding, higher = more signal;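 further: score merges feature fluorescence with signal-to-noise for each printed compound spot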
[10] = system: Human papillomavirus type 1a E7 protein (residues 1-88); experiment: HPV1a E7 small-molecule binders, primary screen, biochemical, small-molecule microarray, residues 1-88, 635 nm (AID 1129); conditions: small-molecule microarray binding, fluorescence 635 nm; higher = more signal
[11] = biological target: Focal adhesion kinase 1 (Homo sapiens) (UniProt Q05397); experiment: small-molecule microarray binders of FAK, primary screen, biochemical, 635/667 nm fluorescence, BSA, DTT (AID 1130); conditions: PTK2 binding, 635 nm fluorescence, higher = more signal;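 further: composite of spot emission at 667 nm and signal to noise over triplicate slides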
Sequence of Focal adhesion kinase 1 (Homo sapiens) (Q05397 whole entry, looked up): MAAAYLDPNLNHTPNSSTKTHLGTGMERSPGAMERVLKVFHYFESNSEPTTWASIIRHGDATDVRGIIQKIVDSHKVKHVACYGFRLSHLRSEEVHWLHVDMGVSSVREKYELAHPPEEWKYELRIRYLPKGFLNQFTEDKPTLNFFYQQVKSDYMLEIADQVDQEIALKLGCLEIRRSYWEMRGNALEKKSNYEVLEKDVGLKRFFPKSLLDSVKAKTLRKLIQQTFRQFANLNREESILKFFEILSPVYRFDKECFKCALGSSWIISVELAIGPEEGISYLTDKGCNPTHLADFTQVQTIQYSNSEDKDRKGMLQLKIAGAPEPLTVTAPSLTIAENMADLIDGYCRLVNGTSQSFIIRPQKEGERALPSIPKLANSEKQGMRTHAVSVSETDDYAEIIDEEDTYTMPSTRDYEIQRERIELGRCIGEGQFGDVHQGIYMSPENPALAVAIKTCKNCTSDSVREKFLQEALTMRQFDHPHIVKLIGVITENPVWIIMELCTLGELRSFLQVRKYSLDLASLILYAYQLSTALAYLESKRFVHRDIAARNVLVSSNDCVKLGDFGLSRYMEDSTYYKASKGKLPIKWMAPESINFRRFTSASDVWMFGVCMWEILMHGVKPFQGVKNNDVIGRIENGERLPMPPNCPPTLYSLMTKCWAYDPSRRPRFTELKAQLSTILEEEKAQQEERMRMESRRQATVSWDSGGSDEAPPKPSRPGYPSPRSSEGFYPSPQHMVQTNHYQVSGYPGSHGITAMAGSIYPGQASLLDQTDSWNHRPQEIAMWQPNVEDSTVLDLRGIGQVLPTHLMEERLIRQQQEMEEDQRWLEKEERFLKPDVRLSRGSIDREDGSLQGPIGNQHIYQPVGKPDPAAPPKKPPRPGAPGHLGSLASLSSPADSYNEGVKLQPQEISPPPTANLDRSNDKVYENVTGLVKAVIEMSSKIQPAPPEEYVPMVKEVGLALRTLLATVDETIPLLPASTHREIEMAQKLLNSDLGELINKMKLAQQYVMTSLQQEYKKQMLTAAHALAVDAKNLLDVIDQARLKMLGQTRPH

[12] = system: Fibrinogen (Alexa647-labelled); experiment: fibrinogen binders on compound microarrays, profiling panel, artefact control for SMM control-protein annotation, biochemical, small-molecule microarray, 635/667 nm fluorescence (AID 1131); conditions: fibrinogen-A647 binding fluorescence, higher = more signal;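 further: z-score merges 667 nm fluorescence with per-spot signal-to-noise over triplicate slides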
[13] = biological target: Follistatin (Homo sapiens) (UniProt P19883); experiment: follistatin binders on small-molecule microarrays, primary screen, biochemical, small-molecule microarray, 635/667 nm fluorescence (AID 1132); conditions: FST binding, 635 nm fluorescence, higher = more signal
Sequence of Follistatin (Homo sapiens) (P19883 whole entry, looked up): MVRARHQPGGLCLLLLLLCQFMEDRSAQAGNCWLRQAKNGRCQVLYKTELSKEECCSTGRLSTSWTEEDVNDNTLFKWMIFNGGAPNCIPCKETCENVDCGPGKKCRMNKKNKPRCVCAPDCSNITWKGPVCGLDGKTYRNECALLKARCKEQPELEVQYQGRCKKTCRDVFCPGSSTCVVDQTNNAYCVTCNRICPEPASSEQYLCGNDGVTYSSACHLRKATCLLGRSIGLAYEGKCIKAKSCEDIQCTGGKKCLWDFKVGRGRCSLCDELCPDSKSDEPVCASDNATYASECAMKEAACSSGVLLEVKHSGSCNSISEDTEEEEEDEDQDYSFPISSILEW

[14] = biological target: Fibroblast growth factor 2 (Homo sapiens) (UniProt P09038); experiment: FGF2 binders on small-molecule microarrays, primary screen, biochemical, small-molecule microarray, 635/667 nm fluorescence (AID 1133); conditions: small-molecule microarray binding, FGF2, fluorescence 635/667; higher = more signal
Sequence of Fibroblast growth factor 2 (Homo sapiens) (P09038 whole entry, looked up): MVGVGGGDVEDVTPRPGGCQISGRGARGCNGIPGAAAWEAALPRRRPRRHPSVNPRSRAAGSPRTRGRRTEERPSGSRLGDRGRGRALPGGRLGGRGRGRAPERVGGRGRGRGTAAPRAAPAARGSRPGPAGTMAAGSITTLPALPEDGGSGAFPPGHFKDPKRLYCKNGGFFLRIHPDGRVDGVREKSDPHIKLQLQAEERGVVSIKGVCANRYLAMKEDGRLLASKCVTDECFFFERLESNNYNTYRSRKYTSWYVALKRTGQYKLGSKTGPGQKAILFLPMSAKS

[15] = mitochondrial membrane potential change in A549 cells, profiling panel, cell-based, JC-1 fluorescence, basal, 24 h, 100 nL (AID 1138); conditions: higher = more signal;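 further: A549 lung adenocarcinoma cells under basal conditions with no added stimulus; test concentration not given here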
Lefty1 = Lefty1 binders on small-molecule microarrays, primary screen, biochemical, small-molecule microarray, 635/667 nm fluorescence (AID 1139); conditions: small-molecule microarray binding, fluorescence 635/667; higher = more signal
[16] = system: wheat germ agglutinin (Triticum aestivum), Alexa647-labelled; experiment: wheat germ agglutinin binders on compound microarrays, profiling panel, artefact control for SMM control-protein annotation, biochemical, small-molecule microarray, 635/667 nm fluorescence (AID 1140); conditions: WGA-A647 binding, 635 nm fluorescence, higher = more signal;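 further: score merges 667 nm feature emission with signal to noise over triplicate slides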
[17] = biological target: Luciferin 4-monooxygenase (Photinus pyralis) (UniProt P08659); experiment: firefly luciferase enzyme inhibitors, primary screen, biochemical, luminescence, purified enzyme, 2006 set (AID 1141); conditions: SteadyGlo luminescence, 30 min, higher = more signal, called active from +8 up or from −8 down;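 further: cell-free assay with purified firefly luciferase at 100 ng per well in PBS; test concentration not given here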
Sequence of Luciferin 4-monooxygenase (Photinus pyralis) (P08659 whole entry, looked up): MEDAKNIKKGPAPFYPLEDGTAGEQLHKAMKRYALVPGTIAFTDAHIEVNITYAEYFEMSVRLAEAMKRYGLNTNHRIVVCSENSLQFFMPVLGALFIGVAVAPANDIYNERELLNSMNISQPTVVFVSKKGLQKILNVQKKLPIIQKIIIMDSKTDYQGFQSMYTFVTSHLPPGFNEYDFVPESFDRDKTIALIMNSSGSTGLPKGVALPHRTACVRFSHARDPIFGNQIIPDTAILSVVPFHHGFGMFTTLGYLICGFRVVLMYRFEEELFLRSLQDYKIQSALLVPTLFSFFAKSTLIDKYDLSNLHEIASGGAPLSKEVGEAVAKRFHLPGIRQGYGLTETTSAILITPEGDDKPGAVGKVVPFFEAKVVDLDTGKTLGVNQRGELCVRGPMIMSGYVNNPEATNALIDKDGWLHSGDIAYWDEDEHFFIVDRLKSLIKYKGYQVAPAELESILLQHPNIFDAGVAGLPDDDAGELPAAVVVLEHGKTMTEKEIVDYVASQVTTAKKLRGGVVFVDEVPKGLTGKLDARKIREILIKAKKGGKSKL

SMILES	composite z-score (Albumin (Bos taurus))	composite Z-score [1]	composite z-score [2]	composite z-score [3]	composite z-score [4]	composite z-score [5]	composite z-score [6]	composite z-score (Sam68 (KHDRBS1))	composite z-score [7]	composite z-score [8]	composite z-score [9]	composite z-score [10]	composite z-score [11]	composite z-score [12]	composite z-score [13]	composite z-score [14]	z-score [15]	composite z-score (Lefty1)	composite z-score [16]	z-score [17]
CCOC(=O)C1=CCC(c2ccncc2)N(S(=O)(=O)c2ccc(C)cc2)C1 (stereo not given)	0.924	0.525 (inactive)	0.191	-0.0621	0.702	2.6	1.05	1.3	0.192	0.786	0.871	1.25	1.5	1.01	0.844	0.454	-0.497	0.353	0.829	-0.786 (inactive)
O=C1O[C@H](c2ccccc2)[C@H](c2ccccc2)N2[C@H]1[C@@H](C(=O)O)[C@]1(C(=O)Nc3ccccc31)[C@H]2c1ccc(OCCO)cc1	1.03	-0.617 (inactive)	0.0576	0.024	0.749	1.79	0.59	1.16	-0.192	0.864	1.26	0.823	-0.0003	0.438	0.496	0.293	0.209	-0.193	0.677	-1.01 (inactive)
COCCCNC(=O)[C@@]1(c2ccc([N+](=O)[O-])cc2)CC(=O)N(C2CCCCC2)[C@@H]1c1ccc(CO)cc1I	-0.102	2.09 (inactive)	-0.095	0.0409	0.427	2.23	0.426	1.03	0.151	1.14	3.3	1.2	0.964	0.014	1.45	1.44	2.77	0.418	0.524	-0.883 (inactive)
O=C(NCCN1CCOCC1)[C@@H]1c2ccccc2C(=O)N(CC23CC4CC(CC(C4)C2)C3)[C@H]1c1ccc(CO)cc1	0.974	0.864 (inactive)	0.216	0.0129	0.642	2.17	0.522	1.3	0.0884	1.14	2.06	1.25	0.211	0.962	0.99	0.424	1.26	0.357	1.17	0.733 (inactive)
